# The source made the active and inactive calls.
# How the values were obtained:
# [1] = system: Human papillomavirus type 1a protein E7 (residues 44-93); test: HPV1a E7 fragment binders on microarrays, primary screen, biochemical, small-molecule microarray, residues 44-93, 635 nm fluorescence (AID 1108); settings: small-molecule microarray binding, fluorescence 635 nm; higher = more signal;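 note: E7 fragment applied at 1 µg/mL in TBST for 1 h at 4 C; score combines spot fluorescence with its signal to noise ratio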
# [2] = modulators of HCV replicon luciferase signal, primary screen, HCV replication inhibitor project, Huh7 cells, luciferase reporter (AID 1109); settings: 48 h, higher = more signal;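 note: huh7 hepatoma cells harbouring a luciferase neomycin HCV replicon reporter; luciferase luminescence as measure of HCV replicon replication; test concentration not given here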
# [3] = target: Left-right determination factor 2 (Homo sapiens) (UniProt O00292); test: LEFTY2 binders on small-molecule microarrays, primary screen, biochemical, small-molecule microarray, 635 nm fluorescence scan (AID 1110); settings: LEFTY2 binding, higher = more signal
# [4] = target: Calmodulin-1 (Homo sapiens) (UniProt P0DP23); test: CALM1 binders on microarrays, EGTA buffer, profiling panel, biochemical, small-molecule microarray, Cy5-labelled CALM1 (AID 1111); settings: Cy5-CALM1 binding fluorescence, higher = more signal;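 note: labelled calmodulin applied in Tris saline Tween buffer holding calcium plus EGTA and DTT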
# [5] = target: Calmodulin-1 (Homo sapiens) (UniProt P0DP23); test: calcium-bound CALM1 binders on microarrays, profiling panel, artefact control for SMM control-protein annotation, biochemical, small-molecule microarray, Cy5-labelled CALM1, plus calcium (AID 1112); settings: Cy5-CALM1 binding fluorescence, higher = more signal;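 note: score merges spot fluorescence with signal to noise from triplicate slides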
# [6] = small-molecule microarray binders of probe aWnt5a, primary screen, biochemical, biotinylated probe, 635/667 nm fluorescence (AID 1113); settings: higher = more signal;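 note: score merges 667 nm fluorescence intensity with signal-to-noise per printed feature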
# [7] = small-molecule microarray binders of probe aShh, primary screen, biochemical, biotinylated probe, 635/667 nm fluorescence (AID 1114); settings: higher = more signal;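 note: probe is biotin-labelled aShh protein from a stem cell growth factor screen; measures binding of labelled protein to compounds printed on the slide; score merges feature fluorescence at 667 nm with signal-to-noise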
# [8] = small-molecule microarray binders of probe aNog, primary screen, biochemical, biotinylated probe, 635/667 nm fluorescence (AID 1115); settings: higher = more signal;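 note: probe is biotinylated aNog protein used at 0.15 µg/mL for 1 h at 4 C; z-score combines 667 nm fluorescence of each spot with its signal to noise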
# [9] = target: Torsin-1A-interacting protein 1 (Homo sapiens) (UniProt Q5JTV8); test: LAP1 binders from COS7 cell lysate, primary screen, small-molecule microarray, 635/667 nm fluorescence (AID 1116); settings: COS7-hLAP1 lysate binding, 635 nm fluorescence, higher = more signal
# [10] = target: Alpha-bungarotoxin (Bungarus multicinctus) (UniProt P60615); test: alpha-bungarotoxin binders on microarray, profiling panel, artefact control for SMM control protein annotation, biochemical, small-molecule microarray, Alexa647 label, 635/667 nm fluorescence (AID 1117); settings: alpha-BTX-A647 binding fluorescence, higher = more signal
# Albumin (Bos taurus) = Albumin (Bos taurus) (UniProt P02769); test: bovine serum albumin binders on microarray, profiling panel, artefact control for SMM control protein annotation, biochemical, small-molecule microarray, Alexa647 label, 635/667 nm fluorescence (AID 1118); settings: BSA-A647 binding, fluorescence 635 nm, higher = more signal;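 note: score merges 667 nm emission intensity and signal-to-noise per printed compound spot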
# [11] = small-molecule microarray binders of probe aXIP, primary screen, biochemical, NeuroSMM set, 635/667 nm fluorescence (AID 1119); settings: higher = more signal, called active from +8 up or from −8 down;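 note: probe is the protein aXip251-270 applied at 1 µg/mL to compound-printed slides; binding of probe to printed compounds measured as 667 nm fluorescence plus signal to noise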
# [12] = small-molecule binders of probe aNOTCH3, primary screen, biochemical, small-molecule microarray, 635/667 nm fluorescence (AID 1120); settings: higher = more signal;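 note: probe is a biotin-tagged antibody raised against NOTCH3 rather than NOTCH3 protein; score merges spot fluorescence near 667 nm with spot signal to noise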
# [13] = small-molecule binders of probe aNOTCH2, primary screen, biochemical, small-molecule microarray, 635/667 nm fluorescence (AID 1121); settings: higher = more signal;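 note: score merges feature fluorescence read at 667 nm with its signal to noise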
# [14] = target: Carbonic anhydrase 2 (Homo sapiens) (UniProt P00918); test: CAII small-molecule binders, profiling panel, biochemical, small-molecule microarray, Alexa647-labelled CAII (AID 1122); settings: CAII-A647 binding fluorescence, higher = more signal
# [15] = COS7 lysate on small-molecule microarray, probe aHis, 635 nm (AID 1123); settings: COS7 cell lysate, fluorescence, higher = more signal;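 note: z-score combines 667nm fluorescence intensity with signal-to-noise per printed compound spot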
# [16] = compound binding in COS7 lysate, probe aLAP1, primary screen, cell lysate, small-molecule microarray (AID 1124); settings: probe aLAP1, fluorescence, higher = more signal;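 note: lysate comes from COS7 cells expressing LAP1 and is applied at 0.3 µg/mL; score merges spot fluorescence near 667 nm with signal-to-noise over triplicate slides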
# Sam68 (KHDRBS1) = test: Sam68 small-molecule binders, primary screen, biochemical, small-molecule microarray, 635 nm fluorescence (AID 1125); settings: small-molecule microarray binding, higher = more signal;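 note: score merges 667 nm channel intensity with signal to noise over triplicate slides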
# [17] = system: Chordin-like protein 2 (CHRDL2); test: CHRDL2 small-molecule binders, primary screen, biochemical, small-molecule microarray, 635 nm fluorescence (AID 1126); settings: small-molecule microarray binding, fluorescence 635 nm; higher = more signal;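 note: printed compound slides probed with Chrdl2 protein at 4 µg/mL for 1 h at 4 C; score merges 667 nm emission intensity with signal to noise over three replicate slides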
# [18] = target: Concanavalin-A (Canavalia ensiformis) (UniProt P02866); test: ConA small-molecule binders, primary screen, artefact control for SMM control protein annotation, biochemical, small-molecule microarray, Alexa647 label, 635 nm (AID 1127); settings: ConA-A647 binding fluorescence, higher = more signal;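 note: z combines 667 nm emission intensity with signal-to-noise across three replicate slides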
# Sequence of Concanavalin-A (Canavalia ensiformis) (P02866 whole entry, looked up): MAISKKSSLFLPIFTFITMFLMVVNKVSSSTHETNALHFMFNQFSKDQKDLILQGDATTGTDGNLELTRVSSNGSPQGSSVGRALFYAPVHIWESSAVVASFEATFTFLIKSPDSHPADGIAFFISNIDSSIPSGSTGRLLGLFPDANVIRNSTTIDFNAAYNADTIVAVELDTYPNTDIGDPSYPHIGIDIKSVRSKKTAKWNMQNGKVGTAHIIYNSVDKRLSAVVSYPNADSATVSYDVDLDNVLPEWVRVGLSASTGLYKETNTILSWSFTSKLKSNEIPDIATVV
# Sequence of Left-right determination factor 2 (Homo sapiens) (O00292 whole entry, looked up): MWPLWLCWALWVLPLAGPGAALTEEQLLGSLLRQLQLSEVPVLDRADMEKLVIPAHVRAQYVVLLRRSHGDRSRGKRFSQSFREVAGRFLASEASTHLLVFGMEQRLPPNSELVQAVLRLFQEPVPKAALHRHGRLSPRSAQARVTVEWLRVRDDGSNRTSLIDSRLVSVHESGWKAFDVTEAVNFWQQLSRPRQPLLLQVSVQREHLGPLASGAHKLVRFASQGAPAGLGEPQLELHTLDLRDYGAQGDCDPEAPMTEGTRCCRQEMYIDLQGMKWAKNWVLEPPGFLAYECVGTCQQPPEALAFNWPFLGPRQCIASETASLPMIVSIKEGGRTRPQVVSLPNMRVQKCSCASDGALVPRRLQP
# Sequence of Torsin-1A-interacting protein 1 (Homo sapiens) (Q5JTV8 whole entry, looked up): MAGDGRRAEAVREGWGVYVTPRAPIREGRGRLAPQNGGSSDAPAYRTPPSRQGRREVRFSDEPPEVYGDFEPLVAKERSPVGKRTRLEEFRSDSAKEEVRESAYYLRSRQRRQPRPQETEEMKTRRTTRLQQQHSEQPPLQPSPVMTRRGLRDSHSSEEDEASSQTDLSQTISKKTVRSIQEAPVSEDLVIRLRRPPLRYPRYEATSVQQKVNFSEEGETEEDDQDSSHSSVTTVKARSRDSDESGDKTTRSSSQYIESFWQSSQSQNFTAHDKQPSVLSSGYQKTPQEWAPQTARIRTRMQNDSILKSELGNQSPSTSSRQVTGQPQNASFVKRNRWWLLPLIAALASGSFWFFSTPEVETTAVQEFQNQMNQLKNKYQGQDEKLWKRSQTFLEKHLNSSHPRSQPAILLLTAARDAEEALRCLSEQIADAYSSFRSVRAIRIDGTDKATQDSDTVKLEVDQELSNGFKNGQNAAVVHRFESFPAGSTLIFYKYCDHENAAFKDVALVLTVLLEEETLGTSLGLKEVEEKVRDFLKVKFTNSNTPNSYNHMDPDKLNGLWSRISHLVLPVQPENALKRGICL
# Sequence of Albumin (Bos taurus) (P02769 whole entry, looked up): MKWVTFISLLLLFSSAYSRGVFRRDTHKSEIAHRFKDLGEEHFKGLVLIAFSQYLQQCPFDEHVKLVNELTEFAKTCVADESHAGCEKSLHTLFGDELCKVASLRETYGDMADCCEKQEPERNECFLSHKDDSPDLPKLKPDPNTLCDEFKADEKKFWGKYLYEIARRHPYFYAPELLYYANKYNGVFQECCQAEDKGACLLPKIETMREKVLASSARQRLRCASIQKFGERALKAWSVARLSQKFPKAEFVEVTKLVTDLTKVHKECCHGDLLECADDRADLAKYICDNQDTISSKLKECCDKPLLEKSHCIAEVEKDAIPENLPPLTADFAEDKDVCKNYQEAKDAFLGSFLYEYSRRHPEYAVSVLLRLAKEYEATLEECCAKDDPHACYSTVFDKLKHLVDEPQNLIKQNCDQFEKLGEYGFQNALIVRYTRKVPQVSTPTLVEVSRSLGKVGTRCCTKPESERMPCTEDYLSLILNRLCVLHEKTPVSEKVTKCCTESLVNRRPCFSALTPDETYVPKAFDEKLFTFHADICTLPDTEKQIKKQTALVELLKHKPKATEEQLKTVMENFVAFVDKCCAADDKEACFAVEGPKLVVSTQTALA
# Sequence of Alpha-bungarotoxin (Bungarus multicinctus) (P60615 whole entry, looked up): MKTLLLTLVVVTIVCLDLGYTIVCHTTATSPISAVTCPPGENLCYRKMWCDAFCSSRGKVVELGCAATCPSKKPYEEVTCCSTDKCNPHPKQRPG
Compound,composite z-score [1],z-score [2],composite z-score [3],composite z-score [4],composite z-score [5],composite z-score [6],composite z-score [7],composite z-score [8],composite z-score [9],composite z-score [10],composite z-score (Albumin (Bos taurus)),composite Z-score [11],composite z-score [12],composite z-score [13],composite z-score [14],composite z-score [15],composite z-score [16],composite z-score (Sam68 (KHDRBS1)),composite z-score [17],composite z-score [18]
COCCCNC(=O)[C@@]1(Sc2ccc(C)cc2)CC(=O)N(Cc2ccccc2Cl)[C@@H]1c1ccc(CO)cc1I,-0.747,-1.94,-1.6,-0.434,0.717,-0.28,0.0115,-0.323,-1.36,-0.659,0.7,-0.0202 (inactive),-0.145,-0.178,0.809,0.658,-0.47,-1.22,-1.05,-0.556
CN1C(=O)C2C=CC(C(O)c3ccc(I)cc3)N(Nc3ccccc3)C2C1=O (stereo not given),1.33,0.132,0.136,1.63,0.544,0.172,0.36,0.551,0.0151,1.26,0.939,0.412 (inactive),0.323,-0.0389,0.547,1.91,0.595,1.14,0.569,1.15
C=C[C@@H](C)[C@@H](OC(=O)Nc1ccc(SC)cc1)c1ccc(OCCO)cc1,1.27,-0.181,-0.0734,1.24,0.305,-0.0512,-0.0192,-0.358,0.882,0.954,0.743,0.939 (inactive),0.221,-0.0814,0.715,1.07,0.248,0.87,-0.506,1.1
COCCOC(=O)N1C(=O)[C@@]2(c3cc(C#CCCO)ccc31)[C@H](c1ccccc1OCCO)N1[C@H](c3ccccc3)[C@H](c3ccccc3)OC(=O)[C@H]1[C@@H]2C(=O)N1CCCCCCC1,1.4,-2.25,0.994,2.58,1.09,0.495,1.94,2.8,3.04,2.2,0.86,0.358 (inactive),1.39,0.333,0.761,3.2,0.796,1.29,1.05,1.11
CCCCCCCCCCC(O)C1C=CC2C(=O)N(C)C(=O)C2N1Nc1cc(OC)c(OC)c(OC)c1 (stereo not given),-0.298,-2.01,-1.11,1.82,1.39,-0.0529,-0.0398,0.837,-0.232,0.229,0.869,0.776 (inactive),-0.125,-0.0521,0.0172,1.44,0.148,-0.383,-1.3,0.245
CCCCC(=C=CC[C@H](O)c1ccc(OCCO)cc1)C[C@H](O)COCc1ccccc1,0.383,-1.77,-0.233,-0.567,-0.377,-0.0685,0.14,-0.0168,0.941,0.134,-0.276,0.154 (inactive),-0.163,-0.164,0.7,1.19,0.271,0.549,-0.371,-0.434
COc1ccc(CCNC(=O)[C@@]2(Cc3ccccc3I)c3ccccc3C(=O)N(Cc3ccccc3Cl)[C@H]2c2ccc(CO)cc2)cc1,-0.542,-2.44,-0.818,0.331,0.354,0.0718,0.235,0.371,0.589,-0.0759,-0.41,1.24 (inactive),0.385,0.111,0.731,1.34,0.529,0.576,-0.311,0.555
CCOC(=O)C1=C[C@@H](C(C)(C)C)N(S(=O)(=O)c2ccc(C)cc2)[C@H]1c1ccccc1,0.834,-2.05,0.561,1.99,0.838,0.0873,0.0469,0.109,1.26,1.11,0.907,0.265 (inactive),0.176,-0.0836,0.343,0.29,0.931,1.31,-0.196,0.94
NC(=O)[C@H]1[C@@H]2C(=O)O[C@@H](c3ccccc3)[C@@H](c3ccccc3)N2[C@@H](c2ccc(O)cc2)[C@]12C(=O)Nc1ccc(C#CC3=CCCCC3)cc12,1.42,-1.49,-0.443,0.0791,-0.413,-0.0792,-0.279,-0.185,0.731,1.02,0.396,0.224 (inactive),-0.0273,-0.156,0.293,2.13,0.249,0.662,-0.758,0.565
C=CCC(OC(C)=O)[C@@H]1[C@@H](N(Cc2ccc(-c3ccccc3)cc2)C(=O)c2ccc(C)cc2)c2cc(OCCCO)ccc2N1C(=O)Cc1ccc2ccccc2c1 (stereo not given in full),-0.579,-0.588,-0.0611,-0.117,0.53,-0.0794,-0.349,0.0127,1.68,0.0941,0.233,-0.645 (inactive),-0.0362,-0.159,-0.14,0.772,-0.0769,-0.106,0.248,0.202

# From PubChem BioAssay
